Cruzain inh Det: qHTS Assay for Promiscuous and Specific Inhibitors of Cruzain (with detergent); Cruzipain (Trypanosoma cruzi), P25779; purified cruzain, Z-FR-AMC fluorescence, 0.01% Triton; Potency, µM, hits mostly inhibitors; actives 0.43% (n = 200,000); AID 1478, 2009; note: nearly all actives have a fitted effect of over 40% in size
Target sequence (P25779 123-467 limits assumed): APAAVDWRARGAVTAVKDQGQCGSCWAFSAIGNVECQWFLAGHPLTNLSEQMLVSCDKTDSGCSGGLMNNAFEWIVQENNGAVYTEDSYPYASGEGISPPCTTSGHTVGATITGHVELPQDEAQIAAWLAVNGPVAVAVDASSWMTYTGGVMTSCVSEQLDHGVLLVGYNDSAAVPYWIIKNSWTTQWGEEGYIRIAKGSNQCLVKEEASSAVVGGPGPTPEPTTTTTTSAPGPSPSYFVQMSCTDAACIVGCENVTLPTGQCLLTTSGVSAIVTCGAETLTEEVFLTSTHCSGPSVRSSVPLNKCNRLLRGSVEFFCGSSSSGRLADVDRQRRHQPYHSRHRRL
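Sodium acetate buffer (100 mM, pH 5.5) containing 5 mM DTT and 0.01% Triton X-100 hosted 1.5 nM cruzain and test compound for 15 min at room temperature. Cleavage of 2 uM Z-FR-AMC was then tracked by fluorescence.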
Cruzain noTriton: qHTS Assay for Promiscuous and Specific Inhibitors of Cruzain (without detergent) | actives 2.3% (n = 200,000) | purified cruzain, Z-FR-AMC fluorescence, no detergent | Cruzipain (Trypanosoma cruzi), P25779 | Potency, µM, hits mostly inhibitors | AID 1476, 2009; note: nearly all actives have a fitted effect of over 40% in size
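Purified cruzain at 1.5 nM, pre-incubated 15 min with compound at room temperature in 100 mM sodium acetate pH 5.5, 5 mM DTT, 0.00005% Triton X-100. Reaction started with 2 uM Z-FR-AMC; AMC fluorescence increase over 60 s gives rate.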
A number is an active result; - = inactive; ? = inconclusive. Most compounds without a hit are left out; they make up all but 2.4% or so of the library. Calls come from the whole dose curve; as a rule, active = well fitted curve in the direction sought with a large enough effect; inconclusive = small, poorly fitted or top-dose-only effect, or another doubt; inactive = no such curve, though single readings can be large; an effect the other way counts as inactive or inconclusive.

SMILES | Cruzain inh Det | Cruzain noTriton
N#Cc1cc(-c2ccccc2)nnc1Sc1ccc(F)cc1 | - | -
COc1ccccc1/C=C/C1=NC(=C\C=C/c2ccccc2)/C(=O)O1 | - | 25.1µM
O=C(Nc1nnc(COc2ccc(Cl)cc2)s1)c1cccs1 | - | 25µM
c1ccc2sc(Nc3nc4cc5c(cc4s3)OCO5)nc2c1 | - | 25µM
Cc1ccccc1Cc1c(C)nc2c(C(=O)NCc3ccc4c(c3)OCO4)cnn2c1C | - | -
COc1ccc2cc(CNc3ccc(C)cc3)c(=O)n(CC(=O)Nc3cccc(C(F)(F)F)c3)c2c1 | - | ?
CCOc1cc(CNC(=O)c2ccc3nc(C(C)C)oc3c2)cc(OCC)c1OCC | - | ?
O=C1OCCN1C(=O)[C@H]1[C@H](c2ccccc2)C(c2cccc(Cl)c2)=NN1c1ccccc1 | - | ?
CCn1nc([N+](=O)[O-])c(C(C#N)c2nc3cc(C(F)(F)F)ccc3s2)c(Cl)c1=O (stereo unspecified) | 22µM | ?
CS(=O)(=O)N1CCN(c2ccccc2NC(=O)c2cccc3ccccc23)CC1 | - | -
Cc1sc2ncnc(SCC(=O)N3c4ccccc4Sc4ccc(Cl)cc43)c2c1C | - | 7.9µM
Cn1c(C(=O)Nc2ccc3c(c2)OCO3)cc2sccc21 | - | 25.1µM
NCCSCCC(=O)O | - | -
COc1ccc(-c2nn(-c3ccccc3)cc2C(=O)Nc2ccccc2OC)cc1 | - | -
Nc1c(C(=O)c2ccc(F)cc2)sc(Nc2ccccc2F)c1S(=O)(=O)c1ccc(Br)cc1 | - | -
CC(=O)c1nn(-c2cccc(Br)c2)cc1C(=O)c1ccc(Br)cc1 | - | 13µM
CCC1=Nc2cc(C(=O)NC3CCCC3)ccc2Sc2ccc(Br)cc21 | - | ?
O=C(OCC1OC(n2ccc(=O)[nH]c2=O)C(O)C1OC(=O)c1ccccc1)c1ccccc1 (stereo unspecified) | - | -
O=C(CC1(O)C(=O)N(CCc2ccccc2)c2ccc(Br)cc21)c1ccc(F)cc1 (stereo unspecified) | - | ?
CCOc1ccc(-c2cc3nc(C4CCN(C(=O)OC(C)(C)C)CC4)c(C(=O)Nc4c(C)cccc4C)cn3n2)cc1 | - | -
COc1cccc(CNC(=O)c2cc(C)nc3c2c(C)nn3-c2cccc(F)c2)c1 | - | -
Cc1ccc2nc3nc(NCC4CCCO4)c(C(=O)NC4CCCC4)cc3c(=O)n2c1 (stereo unspecified) | - | -
COc1ccc2c(c1)CC(C(=O)NCCc1ccc(S(N)(=O)=O)cc1)CO2 (stereo unspecified) | - | ?
C=CCn1c(SCC(=O)NCc2ccco2)nc2sc3c(c2c1=O)CCCC3 | - | -
O=C(CSc1nc2ccc(NC(=O)CSc3nnnn3-c3ccccc3)cc2s1)Nc1ccccc1 | - | 5.01µM
SMILES | Cruzain inh Det | Cruzain noTriton
CCc1ccc(Nc2sc(C(=O)c3ccc(F)cc3)c(N)c2S(=O)(=O)c2ccccc2)cc1 | - | 7.94µM
COc1ccc(/C=C/C(=O)C(C(N)=O)=C2SCCS2)cc1 | - | -
COc1cccc(CNC(=O)CN2C(=O)N(c3ccc(C)cc3C)S(=O)(=O)c3ccccc32)c1OC | - | ?
CCC(CC)C(=O)Nc1cccc(-c2nc3cccnc3s2)c1 | - | -
CCCc1nc(C(C)(C)O)c(C(=O)OCc2oc(=O)oc2C)n1Cc1ccc(-c2ccccc2-c2nn[nH]n2)cc1 | - | ?
c1ccc2c(c1)nc(Nc1ccc3c(c1)OCO3)c1nnnn12 | - | 25.1µM
CCC(=O)Nc1ccc(CC)cc1-c1nc2ccccc2n(CC(=O)Nc2cccc(OC)c2)c1=O | - | -
CCn1c(C)cc(/C=C2/NC(=O)N(Cc3ccccc3F)C2=O)c1C | - | ?
COc1ccc2c(c1)c1c(c(=O)n(-c3ccccc3C)c(=O)n1CC(=O)NCc1ccc(C)cc1)n2C | - | ?
Cc1c(C(=O)N/N=C/c2ccc(N(C)C)cc2)[nH]c2ccc(Cl)cc12 | - | 10µM
COC(=O)c1ccc(CSc2nnc(C)s2)cc1 | - | -
COc1ccc(CCN2CCC(CNC(=O)c3cnn(-c4ccc(C)cc4)c3C3CCN(C(=O)OC(C)(C)C)CC3)CC2)cc1 | - | -
CC(=O)c1c(C)[nH]c(C(=O)COC(=O)CNS(=O)(=O)c2ccccc2)c1C | - | -
CCOC(=O)c1sc(NC(=O)CSc2nnnn2-c2ccccc2)c(C(=O)OCC)c1C | - | -
Cc1ccc(OCCSc2nnc(NC(=O)c3ccco3)s2)cc1 | - | 25µM
Fc1ccc(Nc2nc(SCc3ccccc3F)nc3ccccc23)cc1 | - | -
COC(=O)CN1C(=O)CSc2ccc(S(=O)(=O)Nc3ccc(C)c(Cl)c3)cc21 | - | -
C=CC[C@@](C(C)=O)(C(=O)OC)C(NC(=O)OC)c1ccccc1 (stereo partly specified) | - | -
COc1ccc(C)cc1N(C(=O)c1ccccc1)c1nc2ccccc2s1 | - | ?
CC1=C/C(=N/O)C([C@H]2C=C(C)CC(C)(C)[C@@H]2O)C(C)(C)C1 (stereo partly specified) | - | -
Fc1ccccc1Nc1nc2ccccc2n2nnnc12 | - | 25.1µM
O=C(CSc1nc2ccccc2o1)Nc1nc2ccc(Br)cc2s1 | - | 10µM
Cn1c(=O)oc2cc(S(=O)(=O)NC(Cc3ccccc3)C(=O)Nc3ccc(F)c(Cl)c3)ccc21 (stereo unspecified) | - | -
CCc1ccc(-c2csc(NC(=O)COC(=O)CCc3nc4ccccc4s3)n2)cc1 | - | 13µM
CCOC(=O)c1c(NC(=O)Cn2cnc3sc(C)c(-c4ccccc4)c3c2=O)sc(C)c1C | - | 13µM
CCN(c1cccc(C)c1)S(=O)(=O)c1cc(Br)cc2c1N(C(C)=O)C(C)C2 (stereo unspecified) | - | ?
